Inconclusive results are not listed. Calls of active or inactive are those of the source. The calls were made as follows, unless noted: active = hit-call score of the fitted dose curve at least 0.9, where 1 is the maximum; inactive = score below 0.9.
Assays:
[1] = read-out: Interleukin-8 (IL8), CXCL8 (gene 3576); assay: BSK_3C_IL8: BioMAP Diversity Plus: 3C Assay for Interleukin-8 (IL8) Biomarker Activity (AID 2283020); details: primary human endothelial cells (HUVEC); actives raise or lower the signal
How it was run: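 Endothelial primary cells of human umbilical vein origin are dosed with chemical; after 24 h the IL-8 biomarker is measured by ELISA, and concentration–response is fitted in both directions versus DMSO.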

[2] = read-out: Monokine induced gamma interferon (MIG), CXCL9 (gene 4283); assay: BSK_3C_MIG: BioMAP Diversity Plus: 3C Assay for Monokine induced gamma interferon (MIG) Biomarker Activity (AID 2283021); details: primary human endothelial cells (HUVEC); actives raise or lower the signal;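 as to AC50: MIG protein level measured by immunoassay in the treated endothelial cultures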
How it was run: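 Endothelial primary cells (human umbilical vein) are dosed with test chemical in the 3C system. MIG levels are measured by ELISA at 24 h and fitted in both directions relative to DMSO.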

[3] = biological target: human Vitamin D Receptor (VDR), VDR (gene 7421) (UniProt P11473); assay: ATG_VDR_TRANS: Attagene TRANS-FACTORIAL HepG2 Assay for human Vitamin D Receptor (VDR) (AID 2283022; active = hit-call score of the fitted dose curve at least 0.9, where 1 is the maximum)
How it was run: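 Steps: transfect HepG2 with GAL4-UAS-driven reporter constructs; dose compounds 24 h; isolate RNA, reverse-transcribe, PCR-amplify with 6-FAM-labelled primer extension and HpaI digestion; quantify fragments by capillary electrophoresis relative to DMSO.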

[4] = BSK_3C_SRB: Viability Assessment in the BioMAP Diversity Plus: 3C Assay (AID 2283023); details: primary human endothelial cells (HUVEC);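 also: fitted both ways against DMSO so a hit may be signal rise or drop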
How it was run: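 Absorbance at 560 nm of sulforhodamine B-stained (0.1%) total protein served as a cytotoxicity readout in human umbilical vein endothelial cells, 24 h after chemical treatment. Signal was fitted bidirectionally relative to DMSO.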

[5] = read-out: Matrix Metallopeptidase 1 (MMP1), MMP1 (gene 4312); assay: BSK_BE3C_MMP1: BioMAP Diversity Plus: BE3C Assay for Matrix Metallopeptidase 1 (MMP1) Biomarker Activity (AID 2283024); details: primary human bronchial epithelial cells; actives raise or lower the signal
How it was run: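 MMP1 signal, measured by ELISA after a 24 h chemical exposure of human primary bronchial epithelial cells, is analysed with bidirectional fitting using DMSO as negative control.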

[6] = BSK_3C_Vis: BioMAP Diversity Plus: 3C Assay for Morphology Visualization (AID 2283025); details: primary human endothelial cells (HUVEC);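 also: fitted both ways so gain or loss versus DMSO counts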
How it was run: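 Morphology read by light microscopy serves as a background control for the multiplexed 3C assay in human umbilical vein endothelial cells, taken 24 h after dosing, with DMSO as the negative control and bidirectional curve fitting.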

[7] = read-out: Pselectin, SELP (gene 6403); assay: BSK_4H_Pselectin: BioMAP Diversity Plus: 4H Assay for Pselectin Biomarker Activity (AID 2283026); details: primary human endothelial cells (HUVEC); actives raise or lower the signal
How it was run: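 Endothelial primary cells (human umbilical vein) are dosed, incubated 24 h, and assayed for surface P-selectin by ELISA; responses in either direction are fitted relative to the DMSO negative control.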

[8] = BSK_4H_SRB: Viability Assessment in the BioMAP Diversity Plus: 4H Assay (AID 2283027); details: primary human endothelial cells (HUVEC);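 also: cells exposed to compound for 24 h before staining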;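 as to AC50: curves fitted both ways versus DMSO so AC50 may be loss or gain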
How it was run: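 Cytotoxicity read-out in primary human endothelial cells: after 24 h compound exposure, cells were TCA-fixed (10%), stained with 0.1% SRB and absorbance taken at 560 nm. Values fitted in both directions relative to DMSO.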

[9] = BSK_BE3C_SRB: Viability Assessment in the BioMAP Diversity Plus: BE3C Assay (AID 2283028); details: primary human bronchial epithelial cells;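 as to AC50: fitted both ways so AC50 may mark signal gain or loss versus DMSO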
How it was run: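 Cells (human bronchial epithelial, primary) are treated with chemicals, and after 24 h the parallel cultures are fixed in 10% TCA. These are then stained with 0.1% SRB and read at 560 nm. Gain or loss of signal is fitted relative to DMSO.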

[10] = read-out: Thrombomodulin, THBD (gene 7056); assay: BSK_3C_Thrombomodulin: BioMAP Diversity Plus: 3C Assay for Thrombomodulin Biomarker Activity (AID 2283029); details: primary human endothelial cells (HUVEC); actives raise or lower the signal
How it was run: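 Endothelial cells from umbilical vein are dosed with test chemical and incubated 24 h. Thrombomodulin is then quantified by ELISA, with DMSO serving as negative control and activity baseline.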

[11] = read-out: Urokinase-type plasminogen activator receptor (uPAR), PLAUR (gene 5329); assay: BSK_4H_uPAR: BioMAP Diversity Plus: 4H Assay for Urokinase-type plasminogen activator receptor (uPAR) Biomarker Activity (AID 2283030); details: primary human endothelial cells (HUVEC); actives raise or lower the signal
How it was run: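 Cell-surface uPAR ELISA signal, measured 24 h after dosing human umbilical vein endothelial cells, was analyzed with bidirectional fitting relative to DMSO. Parallel SRB staining of total protein tracked overt cytotoxicity.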

[12] = read-out: Human Leukocyte Antigen - DR isotype (HLADR), HLA-DRA (gene 3122); assay: BSK_BE3C_HLADR: BioMAP Diversity Plus: BE3C Assay for Human Leukocyte Antigen - DR isotype (HLADR) Biomarker Activity (AID 2283032); details: primary human bronchial epithelial cells; actives raise or lower the signal
How it was run: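 Chemicals are dosed onto BE3C bronchial epithelial cultures of human origin and left 24 h. HLA-DR is then measured by ELISA, and the endpoint is fitted in both directions using DMSO as the activity baseline.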

[13] = read-out: Vascular cell adhesion molecule 1 (VCAM1), VCAM1 (gene 7412); assay: BSK_4H_VCAM1: BioMAP Diversity Plus: 4H Assay for Vascular cell adhesion molecule 1 (VCAM1) Biomarker Activity (AID 2283033); details: primary human endothelial cells (HUVEC); actives raise or lower the signal
How it was run: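 Chemicals are added to primary human umbilical vein endothelial cells. After 24 h, VCAM-1 levels are measured by ELISA. Values come from bidirectional fitting referenced to DMSO.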

[14] = read-out: Interferon-gamma inducible Protein 10 (IP10), CXCL10 (gene 3627); assay: BSK_BE3C_IP10: BioMAP Diversity Plus: BE3C Assay for Interferon-gamma inducible Protein 10 (IP10) Biomarker Activity (AID 2283034); details: primary human bronchial epithelial cells; actives raise or lower the signal
How it was run: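 IP-10 quantified by ELISA serves as the endpoint. Cells: primary human bronchial epithelium, read 24 h after compound addition. Activity is derived by bidirectional fitting with DMSO as negative control.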

[15] = read-out: Monokine induced gamma interferon (MIG), CXCL9 (gene 4283); assay: BSK_BE3C_MIG: BioMAP Diversity Plus: BE3C Assay for Monokine induced gamma interferon (MIG) Biomarker Activity (AID 2283035); details: primary human bronchial epithelial cells; actives raise or lower the signal
How it was run: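 ELISA quantified MIG after 24 h exposure of primary bronchial epithelial cultures, analysed in both directions relative to DMSO. Cytotoxicity tracked in parallel cultures by sulforhodamine B staining.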

[16] = read-out: Transforming growth factor beta 1 (TGFb1), TGFB1 (gene 7040); assay: BSK_BE3C_TGFb1: BioMAP Diversity Plus: BE3C Assay for Transforming growth factor beta 1 (TGFb1) Biomarker Activity (AID 2283036); details: primary human bronchial epithelial cells; actives raise or lower the signal
How it was run: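 Bronchial epithelial primary cells are treated with test chemical, then TGF-b1 is quantified by ELISA after 24 hours. Values derive from bidirectional fitting against DMSO, with cytotoxicity checked by SRB staining in parallel cultures.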

[17] = read-out: Plasminogen activator inhibitor-1 (PAI1), SERPINE1 (gene 5054); assay: BSK_BE3C_PAI1: BioMAP Diversity Plus: BE3C Assay for Plasminogen activator inhibitor-1 (PAI1) Biomarker Activity (AID 2283037); details: primary human bronchial epithelial cells; actives raise or lower the signal
How it was run: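 Values derive from bidirectional fitting against DMSO baseline of PAI-1 levels, measured by ELISA in human bronchial epithelial cells 24 h after compound addition.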

[18] = read-out: urokinase plasminogen activator (uPA), PLAU (gene 5328); assay: BSK_BE3C_uPA: BioMAP Diversity Plus: BE3C Assay for urokinase plasminogen activator (uPA) Biomarker Activity (AID 2283038); details: primary human bronchial epithelial cells; actives raise or lower the signal
How it was run: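 Bronchial epithelial cells (human, primary); chemical 24 h; uPA by ELISA; bidirectional fit vs DMSO. SRB (0.1%, after 10% TCA fixation, 560 nm) in parallel cultures for cytotoxicity.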

[19] = read-out: Urokinase-type plasminogen activator receptor (uPAR), PLAUR (gene 5329); assay: BSK_BE3C_uPAR: BioMAP Diversity Plus: BE3C Assay for Urokinase-type plasminogen activator receptor (uPAR) Biomarker Activity (AID 2283039); details: primary human bronchial epithelial cells; actives raise or lower the signal
How it was run: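 Steps: dose human primary bronchial epithelial cells, incubate 24 h, measure uPAR by ELISA, then fit gain- or loss-of-signal response bidirectionally relative to DMSO.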

[20] = read-out: Vascular endothelial growth factor receptor 2 (Homo sapiens) (UniProt P35968); assay: BSK_4H_VEGFRII: BioMAP Diversity Plus: 4H Assay for Vascular endothelial growth factor receptor 2 (VEGFR2) Biomarker Activity (AID 2283031); details: primary human endothelial cells (HUVEC); actives raise or lower the signal;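 as to AC50: cell-surface VEGFR2 protein level quantified by ELISA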
How it was run: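 ELISA read-out of VEGFRII in primary human umbilical vein endothelium, taken 24 h after chemical treatment. Responses are expressed relative to DMSO, with bidirectional fitting.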

Measured: AC50

Chain of human Vitamin D Receptor (VDR), VDR (gene 7421) (P11473 whole entry, looked up, the tested form may be a part): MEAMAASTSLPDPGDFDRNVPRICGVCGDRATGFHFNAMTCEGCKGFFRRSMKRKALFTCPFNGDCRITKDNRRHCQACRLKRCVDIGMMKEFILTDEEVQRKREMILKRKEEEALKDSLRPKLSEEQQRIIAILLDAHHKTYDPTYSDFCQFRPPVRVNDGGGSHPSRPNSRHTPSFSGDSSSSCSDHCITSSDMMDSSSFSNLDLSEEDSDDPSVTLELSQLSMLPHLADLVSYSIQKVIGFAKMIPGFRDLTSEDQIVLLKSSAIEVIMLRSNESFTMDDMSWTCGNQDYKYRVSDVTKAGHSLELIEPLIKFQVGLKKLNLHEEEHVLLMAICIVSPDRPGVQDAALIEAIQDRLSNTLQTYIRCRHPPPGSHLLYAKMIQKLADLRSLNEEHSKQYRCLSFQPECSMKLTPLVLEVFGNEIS

CNC(=O)[C@H]1O[C@@H](n2cnc3c(NCc4cc(Cl)ccc4OCc4cc(C)no4)ncnc32)[C@H](O)[C@@H]1N
not listed: [20]
inactive: all other assays above

CCCCCCCCCCCCCO
inactive: [3] | [9] | [10] | [12] | [15] | [16] | [17] | [18] | [19]
active: [1] 37 µM | [2] 37.4 µM | [4] 32.1 µM | [5] 20.6 µM | [6] 38.6 µM | [8] 31.8 µM | [11] 38.9 µM | [20] 30.6 µM | [13] 36.1 µM | [14] 29.7 µM

Cc1cc(=O)[nH]c(=S)[nH]1
inactive: all assays above

O=C(O)Cc1ccccc1Nc1c(Cl)cccc1Cl
not listed: [5]
inactive: all other assays above

COc1ccc2c(c1)c(CC(=O)O)c(C)n2C(=O)c1ccc(Cl)cc1
active: [5] 7.79 µM
not listed: [20]
inactive: all other assays above

CC(C)(C)c1cc(O)c(C(C)(C)C)cc1O
active: [3] 61.2 µM | [6] 9.8 µM | [8] 3.45 µM | [11] 4.17 µM | [20] 1.02 µM | [13] 6.44 µM
not listed: [7]
inactive: all other assays above

COc1cc(-c2nc(NC(=O)c3cc4cc(C)cc(C)c4n3CC(=O)O)sc2CCC2CCCCC2)c(OC)cc1Cl
active: [1] 5.83 µM | [2] 5.26 µM | [4] 2.92 µM | [5] 4.37 µM | [6] 4.08 µM | [8] 4.62 µM | [9] 3.12 µM | [10] 23.6 µM | [11] 4.62 µM | [20] 4.37 µM | [12] 1.25 µM | [13] 4.36 µM | [14] 1.3 µM | [15] 1.56 µM | [16] 4.38 µM | [17] 0.877 µM | [18] 1.03 µM | [19] 4.47 µM
inactive: [3]

Source: PubChem BioAssay (EPA / NIEHS)
